This passage reports PBM binding z-score results from the supplement of paper PMC6555819.

The test system of the assay is VDR:RXRa (NR concentration 270 nM, RXRa partner concentration 90 nM). The experiment in a line: PBM binding z-score (relative to random genomic background probes); higher = stronger binding; sequences stand for … in GC…GCGATTGACAGCGTAGAATGAAGG
As for the experimental part: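 Protein-binding microarray (Agilent 4x180K custom design, double-stranded 60-nt probes: 5' GC cap, 34-nt variable region, 24-nt constant primer region; full probe sequence given). Purified or IVT nuclear receptor:RXRα heterodimers (3:1 NR:RXRα, mostly 270:90 nM) or homodimers were incubated for 1 h in PBS with 2% milk and no ligand, then detected with Alexa488 antibodies. Fluorescence from o1-orientation probes (~5 replicates averaged) was converted to z-scores against 500 random hg19 background probes. Variable regions are seed direct-repeat (DR0–DR5) sites, all their single-nucleotide variants and half-site ablations.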
The sequence CCTAGTTCGTCAAGGTCACACACGCTATAGGTAC gave a PBM binding z-score of 6.46.
For CAAACTAGGTCAATGTCAAAGTCGGTTTGTGCCA the value was 1.58.
The result for GCATGTAGGTAATACAAGGTGAAAGTCCGATTGT reads 0.342; that for TCTATTAGTTAATTAGGGCAACCGAAACAGCGGA, 0.823.
For ACTATTAGTTGAGACGAGGGCAACCGCTAGGTTG the value was 0.628.
In the case of TGAATGAGGTTAAAGATCAGTGAACGTGGCGTCG, the PBM binding z-score turned out to be 1.62.
ACCTCTAGGTAACCAAGTTCAGTGAATGCCGAAC: the PBM binding z-score worked out at 3.96.
The result for TTACCAAGGTGAGCTGAGTTCGTTGATCCAACTC reads 4.86.
The result for CAAACTTGGTCAAGGTCAAAGTCGGTTTGTGCCA reads 4.47; that for CGAACTAGGTCATTGACAGGACAGTCAATAGTAA, 2.29.
For ATCTCTAGGTAAGACTCAGTTCAGTGTAGAACGC, the PBM binding z-score is 1.02.
The sequence TCGAGTAGGTTACCAATAGGGCATTCAGCTTTCT had a PBM binding z-score of 0.152.
For TCTAGTTGGTCACGCAGGTCACACACGACGGGTA the value was 4.01; for GTAACAAGGTGAATAGGTCGTTGATGAGTAGGCG, 1.22.
With CCTCGGAGGAGAACAGGAGGTCAGAGCTGCCAGA, the PBM binding z-score was 1.29.
For GCTAGTTGGTCAGTAAAAGGGCACACACCGGTCG the value was 0.0154; for TCTAGTTGGTCACGGAAGTCACACACGACGGGTA, 0.891.
As to TATACAGGGTCAAAGGCCGGAGTACGAATGTCGA, the PBM binding z-score was 4.5.
For GCTAGTTGGTCAGTAAAAGGTTACACACCGGTCG the value was 0.877.
As for CGTCCAAGGTGAGAGAGGTCAGTGAATGCCGAGT, the PBM binding z-score was 5.51.
For TCTTGTAGATCAATAGAGGGTAAGAAAGTGCGCT the value was 0.717; for TCGAGTAGGTTACCAATGGGGCAATCAGCTTTCT, 0.0268.
For GCATATACGTAATACAAGGTGAAAGTCCGATTGT the value was 0.232.
In turn, ATCTCTAGGTAACAAGTTCAGTGGAAGAGAGGAC yielded a PBM binding z-score of 2.
For GCTTACGGGTCAAAGGTTAGAGCATGAATAGAAT the value was 4.84; for GCTGCTAGGTCCGGTTGGTCAGCTAACGGGTACG, -0.965; for CCTTACGGGTCACGAGGTTATACCACGACGAGCG, 5.37.
For TCGAGTAGGTTACCAATGGGGTATTCAGCTTTCT the value was 0.0284.
The result for ACAGACAGGTGATGAAGGTAGCTCAGGCTATCAT reads -0.287.
The sequence AGGATGAGGTTAAGATCAGGGAAACAGAATACAT had a PBM binding z-score of 1.39.
As to TAGCCTATGTCAGATCGGGCCAGTATACGCTATA, the PBM binding z-score is -0.407.
For ACTATTTGTTGAGACGAGGGCAACCGATAGGTTG the value was 0.711; for TATACAGGGTCAAAGGCCAGAGAACGAATGTCGA, 4.77.
For TCTTGTAGAGCAAAGGTTAAGAAAGCCGAAGCCT, the PBM binding z-score came out at 0.679.
The sequence CGTCCAAGGTCAAAGGTGAGTGAAGAGATGACGG came in with a PBM binding z-score of 4.94.
The result for TCATATAGGTAAACAGTTGAAAGTCCGTAAGTTA reads 1.13; that for ACTAGTTGGTCATCTGAGGTCACACACAATTCGG, 5.04; that for ATATGTAGGTTAAGGGTCATCCAGGTTGGTTCGC, 5.91.
For the sequence GGAACGAGGGCTTTCGAGTTGATAGCATGGCGAT, the PBM binding z-score is -0.0757.
The result for GATACAGGGTCAGCTCGAGGCCAGAGTATGGAAA reads 3.61.
